This passage reports outcome and AC50 results from PubChem BioAssay.

Records with an inconclusive call do not appear. Calls of active or inactive are those of the source. Unless noted, the limit is not given here; nearly all actives have AC50 up to about 26 µM.
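Also: cells exposed to compound for 48 hours before readout.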

A short description of the first test: growth inhibition of DIPG cells – cell-based, MIPE4.0 library, CellTiter-Glo luminescence, qHTS (AID 1347066; cut-off not given, nearly all actives have AC50 up to about 30 µM). The following applies: SU-DIPG-VI viability, CellTiter-Glo ATP luminescence. (ATP-based viability assays read luminescence as a measure of living cells.)
Turning to `CCN1C[C@]2(OC(=O)c3ccccc3NC(C)=O)CC[C@H](OC)[C@@]34[C@@H]2C[C@@H]([C@@H]13)[C@@]1(O)C[C@H](OC)[C@H]2C[C@@H]4[C@]1(O)[C@H]2OC`, the call was inactive.

For `C[C@]12CC[C@H]3[C@@H](CC[C@@]45O[C@@H]4C(O)=C(C#N)C[C@]35C)[C@@H]1CC[C@@H]2O`, the call was inactive.

With `c1ccc2c(CN3CCNCC3)cccc2c1`, the compound was classed as inactive.

Regarding `CC1=C2C[C@H]3[C@@H](CC=C4C[C@@H](O)CC[C@@]43C)[C@@H]2CC[C@]12O[C@@H]1C[C@H](C)CN[C@H]1[C@H]2C`, the call was inactive.

On to `O=C(Nc1ccncc1)C(=O)c1cn(Cc2ccc(Cl)cc2)c2ccccc12`, for which the call was inactive.

Broadly, the AC50 is the concentration giving half of the maximal activity seen. For `CN1[C@@H]2CC(O)C[C@H]1[C@@H]1O[C@@H]12` (some centres undefined), the AC50 is 16.6 µM (active).

Take `C[C@]12Cc3cn[nH]c3C[C@@H]1CC[C@@H]1[C@@H]2CC[C@@]2(C)[C@H]1CC[C@]2(C)O`: the call was inactive.

For the compound `CC[C@H]1/C=C\C=C/C[C@@H](C)[C@H](O)[C@@](C)(O)C(=O)[C@@H](C)[C@H](O)[C@@H](C)C(=O)[C@@H](C)[C@H](O)[C@@H](C)/C=C/C(=O)O[C@@H]2[C@H](C)[C@H](CC1)O[C@]1(CC[C@H](C)[C@H](C[C@@H](C)O)O1)[C@H]2C`, the half-maximal activity concentration (AC50) was 6.62 µM (active).

In the case of `O=S(=O)(F)Cc1ccccc1`, the call was inactive.

Turning to `C[C@@H]1CC[C@@]2(OC1)O[C@H]1C[C@H]3[C@@H]4CC=C5C[C@@H](O[C@@H]6O[C@H](CO)[C@@H](O[C@@H]7O[C@@H](C)[C@H](O)[C@@H](O)[C@H]7O)[C@H](O)[C@H]6O[C@@H]6O[C@@H](C)[C@H](O)[C@@H](O)[C@H]6O)CC[C@]5(C)[C@H]4CC[C@]3(C)[C@H]1[C@@H]2C`, the AC50 is 5.26 µM (active).

Consider `CC(=O)Nc1ccc(OC[C@](C)(O)C(=O)Nc2ccc([N+](=O)[O-])c(C(F)(F)F)c2)cc1`, for which the compound was called inactive.

As for `COc1ccc(N(C(=O)Oc2c(C)cccc2C)c2ccnc(Nc3ccc(N4CCN(C)CC4)cc3)n2)c(OC)c1`, the compound was called inactive.

The next test can be described thus: JHH-DIPG-1 glioma cell viability, MIPE5.0 library, CellTiter-Glo luminescence, qHTS (AID 1347067). The following applies: JHH-DIPG-1 glioma viability, CellTiter-Glo ATP luminescence.
`CCN1C[C@]2(OC(=O)c3ccccc3NC(C)=O)CC[C@H](OC)[C@@]34[C@@H]2C[C@@H]([C@@H]13)[C@@]1(O)C[C@H](OC)[C@H]2C[C@@H]4[C@]1(O)[C@H]2OC`: the result was inactive.

For `C[C@@H]1O[C@@H](O[C@@H]2C=C3CC[C@@H]4[C@H](CC[C@]5(C)[C@@H](c6ccc(=O)oc6)CC[C@]45O)[C@@]3(C)CC2)[C@H](O)[C@H](O)[C@H]1O`, the AC50 is 0.0118 µM (active).

`CN[C@@H]1C[C@H]2O[C@@](C)([C@@H]1OC)n1c3ccccc3c3c4c(c5c6ccccc6n2c5c31)C(=O)NC4`: the AC50 is 0.209 µM (active).

With `c1ccc2c(CN3CCNCC3)cccc2c1`, the result was inactive.

In the case of `CC1=C2C[C@H]3[C@@H](CC=C4C[C@@H](O)CC[C@@]43C)[C@@H]2CC[C@]12O[C@@H]1C[C@H](C)CN[C@H]1[C@H]2C`, the compound was called inactive.

For the compound `O=c1[nH]c2ccc(Cl)cc2c(N[C@@H]2CN3CCC2CC3)c1-c1nc2ccccc2[nH]1`, the AC50 is 3.32 µM (active).

Consider `O=C(Nc1ccncc1)C(=O)c1cn(Cc2ccc(Cl)cc2)c2ccccc12`, for which the AC50 was 0.417 µM (active).

As to `CN1[C@@H]2CC(O)C[C@H]1[C@@H]1O[C@@H]12` (some centres undefined), the outcome was inactive.

As to `Cc1[nH]ncc1-c1cc2nc([C@@H]3CC4CCN3CC4)[nH]c(=O)c2s1`, the half-maximal activity concentration (AC50) was 14.8 µM (active).

Consider `COc1cc2c(cc1F)C(c1ccccc1Cl)=Nc1c(n[nH]c1C)N2`, for which the concentration at half-maximal activity (AC50) is 14.8 µM (active).

For `O=C(NCCCNc1nc(Nc2ccc(N3CCOCC3)cc2)ncc1C1CC1)C1CCC1`, the AC50 is 14.8 µM (active).

`C[C@]12Cc3cn[nH]c3C[C@@H]1CC[C@@H]1[C@@H]2CC[C@@]2(C)[C@H]1CC[C@]2(C)O`: the call was inactive.

Regarding `CN1C(=O)[C@@H](NC(=O)[C@H](CCC(F)(F)F)[C@H](CCC(F)(F)F)C(N)=O)N=C(c2ccccc2)c2ccccc21`, the result was inactive.

Turning to `CC[C@H]1/C=C\C=C/C[C@@H](C)[C@H](O)[C@@](C)(O)C(=O)[C@@H](C)[C@H](O)[C@@H](C)C(=O)[C@@H](C)[C@H](O)[C@@H](C)/C=C/C(=O)O[C@@H]2[C@H](C)[C@H](CC1)O[C@]1(CC[C@H](C)[C@H](C[C@@H](C)O)O1)[C@H]2C`, the AC50 was 0.0661 µM (active).

Consider `Cc1ncc(OC[C@@]2(c3cccc(F)c3)C[C@H]2C(=O)Nc2ccc(F)cn2)c(C)n1`, for which the compound was called inactive.

For the compound `COc1cc(C)[nH]c(=O)c1CNC(=O)c1c(C)n([C@H](C)C2CCOCC2)c2ccccc12`, the call was inactive.

As to `CC1(C)CC[C@]2(NC(=O)C(C)(F)F)CC[C@]3(C)[C@H](C(=O)C=C4[C@@]5(C)C=C(C#N)C(=O)C(C)(C)[C@@H]5CC[C@]43C)[C@@H]2C1`, the concentration at half-maximal activity (AC50) is 7.42 µM (active).

Take `CC(=O)OC[C@H]1O[C@@H]([S-])[C@H](OC(C)=O)[C@@H](OC(C)=O)[C@@H]1OC(C)=O.CC[PH+](CC)CC.[Au]`: the AC50 was 1.32 µM (active).

As for `COc1cc(C)[nH]c(=O)c1CNC(=O)c1c(C)n([C@H](C)C2CCN(CC(F)(F)F)CC2)c2ccccc12`, the result was inactive.

Take `O=S(=O)(F)Cc1ccccc1`: the compound was called inactive.

On to `C[C@@H]1CC[C@@]2(OC1)O[C@H]1C[C@H]3[C@@H]4CC=C5C[C@@H](O[C@@H]6O[C@H](CO)[C@@H](O[C@@H]7O[C@@H](C)[C@H](O)[C@@H](O)[C@H]7O)[C@H](O)[C@H]6O[C@@H]6O[C@@H](C)[C@H](O)[C@@H](O)[C@H]6O)CC[C@]5(C)[C@H]4CC[C@]3(C)[C@H]1[C@@H]2C`, for which the AC50 was 0.742 µM (active).

As to `Cn1c(COP(=O)(NCCBr)NCCBr)cnc1[N+](=O)[O-]`, the compound was called inactive.

For the compound `CC(=O)Nc1ccc(OC[C@](C)(O)C(=O)Nc2ccc([N+](=O)[O-])c(C(F)(F)F)c2)cc1`, the outcome was inactive.

On to `CN(C)c1cc2c(cc1Sc1nc3c(N)nccc3n1CCNCC(C)(C)C)OCO2`, for which the AC50 is 1.32 µM (active).

For the compound `C=C(C)[C@@H]1CCC(C)=C[C@H]1c1c(O)cc(CCCCC)cc1O`, the AC50 is 23.5 µM (active).

Take `Cn1c(CCCCCCC(=O)NO)nc2cc(N(CCCl)CCCl)ccc21`: the AC50 was 9.34 µM (active).

Take `COc1ccc(N(C(=O)Oc2c(C)cccc2C)c2ccnc(Nc3ccc(N4CCN(C)CC4)cc3)n2)c(OC)c1`: the AC50 was 16.6 µM (active).

Take `COC(=O)[C@@]12OC[C@]34[C@H]([C@@H](O)[C@@H]1O)[C@@]1(C)CC(=O)C(O)=C(C)[C@@H]1C[C@H]3OC(=O)[C@H](OC(=O)/C=C(\C)C(C)C)[C@@H]24`: the half-maximal activity concentration (AC50) is 0.0525 µM (active).

`COc1cc(C(=O)N2CC[C@@H](O)[C@@H](N)C2)cc2nc(-c3cc4ccccc4n3CC3CC3)n(C)c12`: the AC50 is 23.5 µM (active).

Consider `CC(N[C@H]1C[C@@H]1c1ccccc1)c1ccc2c(c1)OCCO2` (some centres undefined), for which the result was inactive.

In the case of `C[C@H]1[C@H](O)[C@@H](C)/C=C/C=C/CC/C=C/C=C/C=C/C=C/[C@H](O[C@@H]2O[C@H](C)[C@@H](O)[C@H](N)[C@@H]2O)C[C@@H]2O[C@](O)(C[C@@H](O)[C@H](O)CC[C@@H](O)C[C@@H](O)C[C@@H](O)CC(=O)O[C@H]1C)C[C@H](O)[C@H]2C(=O)O`, the compound was called inactive.

With `CC(C)(C)c1cc(C=C(C#N)C#N)cc(Br)c1O`, the AC50 is 18.6 µM (active).
